# Laboratory results: article PMC4336329 (PLoS ONE, 2015)
# The campaign covered roughly 310,000 compounds. About 14,000 (4.5%) showed an effect of 50% or more. Effects have a minus sign here. Only a selection was taken, and strong results are over-represented in it overall.
# Molecular target: human ether-à-go-go-related gene (hERG) potassium channel (human, UniProt Q12809)
# Assay: primary screen, population patch clamp on CHO cells stably expressing hERG; higher = less effect of the substance
# 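Further: peak tail current of the secondary pulse compared with the same well before compound.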
# Chain of human ether-à-go-go-related gene (hERG) potassium channel (Q12809 whole entry, looked up): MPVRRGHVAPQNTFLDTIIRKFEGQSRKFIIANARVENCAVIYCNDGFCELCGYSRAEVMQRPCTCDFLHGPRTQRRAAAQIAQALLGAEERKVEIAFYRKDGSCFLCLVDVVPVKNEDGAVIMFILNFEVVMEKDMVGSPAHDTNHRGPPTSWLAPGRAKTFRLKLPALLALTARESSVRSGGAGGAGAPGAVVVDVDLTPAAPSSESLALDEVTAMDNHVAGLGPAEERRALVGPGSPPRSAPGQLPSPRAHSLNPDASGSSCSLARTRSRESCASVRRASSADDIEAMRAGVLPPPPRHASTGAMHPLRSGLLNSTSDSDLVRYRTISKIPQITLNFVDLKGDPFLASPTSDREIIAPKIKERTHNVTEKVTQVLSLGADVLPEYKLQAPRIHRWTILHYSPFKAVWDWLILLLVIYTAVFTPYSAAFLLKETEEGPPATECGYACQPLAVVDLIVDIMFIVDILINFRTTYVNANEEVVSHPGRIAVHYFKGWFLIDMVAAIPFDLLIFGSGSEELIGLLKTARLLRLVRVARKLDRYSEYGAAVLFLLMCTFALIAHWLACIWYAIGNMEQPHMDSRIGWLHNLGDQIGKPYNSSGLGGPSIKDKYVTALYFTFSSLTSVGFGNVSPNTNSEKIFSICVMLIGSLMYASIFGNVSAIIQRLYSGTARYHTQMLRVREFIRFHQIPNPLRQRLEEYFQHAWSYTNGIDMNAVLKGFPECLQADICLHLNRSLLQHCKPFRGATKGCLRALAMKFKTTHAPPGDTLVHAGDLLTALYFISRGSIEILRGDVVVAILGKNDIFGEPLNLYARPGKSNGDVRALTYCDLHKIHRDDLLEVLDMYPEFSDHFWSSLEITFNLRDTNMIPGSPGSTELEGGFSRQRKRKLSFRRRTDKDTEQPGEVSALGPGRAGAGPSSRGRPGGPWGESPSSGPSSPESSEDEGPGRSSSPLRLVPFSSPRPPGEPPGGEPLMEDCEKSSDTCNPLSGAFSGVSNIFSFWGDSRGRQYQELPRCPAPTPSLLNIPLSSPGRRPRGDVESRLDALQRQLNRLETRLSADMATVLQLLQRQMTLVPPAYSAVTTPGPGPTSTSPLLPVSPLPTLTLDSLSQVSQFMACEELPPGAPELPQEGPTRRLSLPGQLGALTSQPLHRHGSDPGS
row,SMILES,"hERG current change (%, negative = inhibition) at 10uM"
1,Cc1cc(C)nc(NC(=O)c2ccc([N+](=O)[O-])c(C)c2)n1,7.43%
2,COc1ccc(NC(=O)CN(C)C(=O)c2ccc3[nH]c4c(c3c2)CC(C)CC4)cc1 (stereo not drawn),7.28%
3,COc1ccc(C(=O)Nc2ccnn2C2CCN(Cc3cnn(C)c3)CC2)cc1,6.81%
4,CCCc1nc(N2CCCC2)c(C#N)c2c1CCCC2,4.06%
5,OC1(c2ccccn2)COc2ccccc2O1 (stereo not drawn),-10.5%
6,Br.O=[N+]([O-])c1ccc(CSC2=NCCN2)cc1,-15.3%
7,C=CCn1c(SCc2nc3c(c(=O)[nH]c(=O)n3CCCC)n2CCC)nnc1-c1ccccc1,-60.5%
8,COc1ccc2c(CC(=O)OCC(=O)Nc3ccc(C)cc3)coc2c1,-1.56%
9,O=C(CN1CCN(c2ncc(C(F)(F)F)cc2Cl)CC1)NC(=O)NCc1ccccc1,4.2%
10,O=C(c1cccc(S(=O)(=O)N2CCOCC2)c1)N1CCN(S(=O)(=O)c2cccs2)CC1,5.04%
11,CC(C)(C)C(=O)N1CCC(O)(CS(=O)(=O)c2ccc(Cl)c(Cl)c2)CC1,-5.3%
12,CCOC(=O)C1CCN(C2=NC(=O)/C(=C/c3ccc(O)cc3)S2)CC1,-67.1%
13,COc1ccc(N2CC(C(=O)N3CCC(c4nc5ccccc5[nH]4)CC3)CC2=O)cc1 (stereo not drawn),-19.3%
14,COc1ccc(N2CCN(CCCNC(=O)CCC(=O)N3CCOc4ccc(Cl)cc43)CC2)cc1,-70.4%
15,NC(=O)CSc1nc(-c2ccccc2)nc2c1CCCC2,5.92%
16,C=CCNC(=S)Nc1ccccc1,-8.73%
17,O=C(Nc1cccc2ccccc12)/C(=C/c1ccc([N+](=O)[O-])cc1)NC(=O)c1ccccc1,-55.6%
18,CC(=O)c1sc2nc(=O)c(C)nn2c1C,-0.703%
19,O=C(NCCCn1ccnc1)/C(=C\c1cccs1)NC(=O)c1ccco1,-45.1%
20,O=C(COC(=O)COc1ccccc1[N+](=O)[O-])Nc1ccccc1Br,3.82%
21,O=C(COc1ccccc1)N(Cc1nnc(-c2ccccc2Cl)o1)C1CC1,-15%

row,SMILES,"hERG current change (%, negative = inhibition) at 10uM"
1,Cc1nccnc1Sc1ccccc1,22.4%
2,CCCN1C(=O)C(NS(=O)(=O)c2ccc(N)cc2)(C(F)(F)F)C(C(=O)OC)=C1C (stereo not drawn),10.1%
3,COc1cccc(C(=O)C2CCCN(Cc3cccc4c3OCO4)C2)c1 (stereo not drawn),-49.4%
4,O=C1c2ccccc2S(=O)(=O)c2cc(C(=O)N3CCCC3)ccc21,-1.93%
5,COc1ccc(/C=N\NC(=O)c2ccccc2Br)cc1COc1c(F)c(F)cc(F)c1F,-0.654%
6,CC(C)NS(=O)(=O)c1cc(F)ccc1CN1C(=O)c2cccnc2C1=O,10.5%
7,O=C(NC(=O)N1CCN(c2ccc([N+](=O)[O-])cn2)CC1)c1ccccc1F,-24.5%
8,Cc1cccc(C)c1NC(=O)COC(=O)c1cccnc1,4.43%
9,CC(C)CCN(C(=O)C1CSC2(C)CCC(=O)N12)c1c(N)n(Cc2ccccc2)c(=O)[nH]c1=O (stereo not drawn),6.21%
10,C/C(CC(=O)N(C(C)C)C(C)C)=N\NC(=O)COc1ccc(Br)cc1Br,-51.3%
11,Cc1ccc(C(=O)Nc2ccc(SC(F)F)cc2)s1,24.4%
12,COc1ccc(NC(=O)C(=O)NCCN2CCN(C(=O)c3cccc(Br)c3)CC2)cc1,-31%
13,CC(C)(C)c1ccc(NC(=O)N2CCN(c3ccc([N+](=O)[O-])cn3)CC2)cc1,-9.81%
14,Cc1nc(C)c(-c2ccc(SCc3cccc(F)c3)nn2)s1,-50.6%
15,Cn1c(SCCc2ccc([N+](=O)[O-])cc2)nccc1=O,-59.9%
16,Cc1ccc(NC(=O)c2ccc(Cl)c(S(=O)(=O)N3CCCCC3)c2)nc1,-23.4%
17,O=C(Cn1cnc2ccccc2c1=O)Nc1cccc(-c2nnc3n2CCCCC3)c1,0.387%
18,COc1cccc(C(O)Cc2nc3ccccc3n2C)c1OC (stereo not drawn),23.7%
19,O=C(N/N=C/c1ccncc1)c1ccc(COc2cccc3cccnc23)cc1,-45.6%
20,C/C(=N\NC(=O)Cc1ccccc1)c1cccs1,-4.86%
21,Cc1ccc(OCC(=O)NCc2ccccn2)cc1,12.4%

row,SMILES,"hERG current change (%, negative = inhibition) at 10uM"
1,Cn1c(=O)c2c(nc(CN3CCN(C(=O)c4ccco4)CC3)n2CC(N)=O)n(C)c1=O,24.4%
2,O=C(CN(Cc1ccco1)C(=O)CNS(=O)(=O)c1ccc(F)cc1)NCc1ccco1,-8.87%
3,COc1ccc(C(C)NCCC(c2ccc(OC(C)C)cc2)c2ccccc2OC)cc1 (stereo not drawn),-64.2%
4,Cc1cc(Br)ccc1NC(=O)CNC(=O)CSc1n[nH]c(N)n1,18.5%
5,CCOc1ccccc1NC(=O)C(Sc1ccccc1)c1ccccc1 (stereo not drawn),9.32%
6,CCOc1ccccc1OCCC(=O)OCC(=O)c1ccc[nH]1,-16.2%
7,Cc1ccc2nc(Br)c3c(c2c1)OC(CBr)C3 (stereo not drawn),-33.6%
8,Fc1cccc(Cl)c1Cn1ncc2ccccc21,-7.36%
9,C=CCN(c1ccccc1)S(=O)(=O)c1cccc(C(=O)NC2CCN(Cc3ccccc3)CC2)c1,-65.3%
10,O=C(NC1CCN(Cc2ccccc2)CC1)c1cccc(S(=O)(=O)Nc2ccc(F)cc2)c1,-63.8%
11,Cc1nnc(C)n1/N=C/c1cc(Br)ccc1O,9.86%
12,COc1ccc(NC(=O)c2ccc(Cl)nc2)cc1S(=O)(=O)N1CCCCC1,-59%
13,CN1CCN(C(=O)c2cnn(-c3ccccc3)c2NC(=O)c2ccccc2Br)CC1,3.72%
14,CC(Sc1ccccc1)C(=O)N(CCC#N)Cc1cccnc1 (stereo not drawn),6.64%
15,COC(=O)c1c2c(nc3ccccc13)CCC2,-3.81%
16,Cc1ccc(S(=O)(=O)N2CCN(S(=O)(=O)N3CCCCC3)CC2)c(C)c1,-6.97%
17,CCCCOC(=O)Nc1cc(Cl)ccc1C,1.24%
18,CCOC(=O)c1ccccc1NC(=O)COC(=O)C1CCCC1,-2.49%
19,Br.CCCCCCCn1c(=N)n(CC(=O)c2ccco2)c2ccccc21,-70.6%
20,Cc1ccc(C(C)(C)C)c(OCCCCN2CCCC2)c1,-19.9%
21,CN1C(=O)N(C)C(=O)C2(Cc3cc([N+](=O)[O-])ccc3N(C)C2c2ccccc2)C1=O (stereo not drawn),-17.6%
